# Measurements published in PubChem BioAssay.
# Active and inactive are the calls of the source. Rule as the data show it, unless noted: active = inhibition above about 80%; inactive = the rest.
# What was measured:
# [1] = growth inhibition, single agent or in combination, cell-based, chromothripsis tumors, cisplatin or BGB combos (AID 1671449); settings: LFS_MB_P medulloblastoma cells;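 also: cells exposed for 96 hours; 0% = vehicle DMSO and 100% = killing by high DMSO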
# [2] = growth inhibition, single agent and combos, cell-based, chromothripsis tumors, cisplatin or BGB combos (AID 1671450); settings: HDN33 neuroblastoma cells, stronger effect = higher value;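 also: cells exposed to compound for four days; 0% = vehicle DMSO and 100% = cell killing by high DMSO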
# [3] = growth inhibition, single agents and combos, ICB984, cell-based, cisplatin or BGB combos, synergistic combos for chromothripsis tumors (AID 1671451; call rule not given here;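 also: cells exposed for 96 hours before readout; 0% = vehicle DMSO and 100% = killing by high DMSO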); settings: ICB984 medulloblastoma cells, drug combinations, stronger effect = higher value
# [4] = growth inhibition, single agents and combos, LFS_MB_1R, cell-based, cisplatin or BGB combos, synergistic combos for chromothripsis tumors (AID 1671452); settings: LFS_MB_1R medulloblastoma cells, stronger effect = higher value;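 also: cells exposed for 96 hours before readout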
# [5] = growth inhibition, single agents and combos, HTB85, cell-based, BGB or cisplatin IC20 combos, synergistic combos for chromothripsis tumors (AID 1671453); settings: HTB85 osteosarcoma cells, drug combinations, stronger effect = higher value;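 also: cells exposed for 96 hours before readout; 0% = vehicle DMSO and 100% = high DMSO killing control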
# [6] = growth inhibition, single agents and combos, CRL2098, cell-based, BGB or cisplatin IC20 combos, synergistic combos for chromothripsis tumors (AID 1671454); settings: CRL2098 osteosarcoma cells, drug combinations, stronger effect = higher value;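 also: cells exposed for 96 h before readout; 0% = vehicle DMSO and 100% = killing by high DMSO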
# [7] = growth inhibition, single agents and combos, HD-MB03, cell-based, BGB or cisplatin IC20 combos, synergistic combos for chromothripsis tumors (AID 1671455; in the data active = inhibition above about 83%;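 also: 0% = vehicle DMSO and 100% = high DMSO as cytotoxic control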); settings: HD-MB03 medulloblastoma cells, stronger effect = higher value
# [8] = growth inhibition, single agents and combos, UWB1.289, cell-based, BGB or cisplatin combos, synergistic combos for chromothripsis tumors (AID 1671456); settings: UWB1.289 ovarian carcinoma cells, stronger effect = higher value;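 also: cells exposed to compound for four days; 0% = vehicle DMSO and 100% = killing by high DMSO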
# [9] = growth inhibition, single agents and combos, LFS_MB_2R, cell-based, cisplatin combos, synergistic combos for chromothripsis tumors (AID 1671457); settings: LFS_MB_2R medulloblastoma cells, stronger effect = higher value;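 also: cells exposed to compound for four days before readout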
# [10] = growth inhibition, MDA-MB-436, cell-based, BGB or cisplatin combos, synergistic combos for chromothripsis tumors (AID 1671458; call rule not given here;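 also: cells exposed for 96 hours; 0% = vehicle DMSO and 100% = killing by high DMSO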); settings: MDA-MB-436 breast carcinoma growth inhibition, drug combinations, stronger effect = higher value
# [11] = UWB1.289_BRCA1 ovarian cancer growth, cell-based, BGB or cisplatin combinations (AID 1671459); settings: UWB1.289 BRCA1 ovarian carcinoma, drug combinations, stronger effect = higher value
# [12] = drug combination toxicity in non-malignant astrocytes – cell-based, BGB or cisplatin IC20 combos, cytotoxicity control for chromothriptic childhood tumor combination screen (AID 1671460); settings: Human astrocytes, viability inhibition, drug combinations, at 0.5 µM, stronger effect = higher value;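 also: cells exposed to compounds for 96 hours before viability readout; 0% = vehicle and 100% = killing control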
# [13] = BT084 cell growth, single and combined drugs, ICGC_MB145, cisplatin and BGB IC40 combos (AID 1671461); settings: BT084 medulloblastoma cells, drug combinations, stronger effect = higher value;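 also: cells exposed to drugs for 96 hours; 0% = vehicle DMSO and 100% = high DMSO full killing control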
# [14] = RCMB18 cell growth, single agent and combined, cisplatin and BGB IC40 combos (AID 1671462); settings: RCMB18 medulloblastoma cells, stronger effect = higher value;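 also: cells exposed to compound for four days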
# [15] = CRL1545 cell growth, single agent and combined, cisplatin and BGB IC20 combos (AID 1671464); settings: CRL1545 osteosarcoma cells, stronger effect = higher value;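 also: cells exposed to compound for 96 hours before readout; 0% = vehicle DMSO and 100% = high DMSO killing control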
# [16] = measured here: combination with BGB IC40, at 0.05 µM
# [17] = measured here: with BGB IC20 combination, at 0.5 µM
# [18] = measured here: with cisplatin IC20 combination, at 0.5 µM
# [19] = measured here: combination with cisplatin, at 0.5 µM
# [20] = measured here: combination with cisplatin, at 5 µM
structure (smiles),measurement,setting,value
CC(=O)C1(O)Cc2c(O)c3c(c(O)c2C(OC2CC(N)C(O)C(C)O2)C1)C(=O)c1ccccc1C3=O (stereo not drawn),inhibition,"[1]; at 0.5 µM, stronger effect = higher value",-11.2% (inactive)
same,inhibition,"[1]; measured here: combination with BGB IC20, at 0.005 µM",-29.5%
same,inhibition,"[1]; measured here: combination with BGB IC40, at 0.005 µM",-38.8%
same,inhibition,[1]; [16],-19.5%
same,inhibition,"[1]; measured here: combination with cisplatin, at 0.5 µM, stronger effect = higher value",-31.3%
same,inhibition,"[1]; measured here: combination with cisplatin, at 5 µM, stronger effect = higher value",125%
same,inhibition,"[2]; BGB combo, at 5 µM",99.7%
same,inhibition,[2]; at 0.5 µM,98.4% (active)
same,inhibition,"[2]; cisplatin combo, at 5 µM",99.9%
same,inhibition,[2]; [17],97.4%
same,inhibition,[2]; [18],98.5%
same,inhibition,"[2]; single agent, at 5 µM",99.9%
same,inhibition,"[3]; BGB IC20 combo, at 0.005 µM",97.5%
same,inhibition,"[3]; BGB IC40 combo, at 0.005 µM",95.4%
same,inhibition,"[3]; BGB IC40 combo, at 0.05 µM",100%
same,inhibition,[3]; at 0.5 µM,-42.9% (inactive)
same,inhibition,"[3]; cisplatin combo, at 0.05 µM",100%
same,inhibition,"[3]; cisplatin combo, at 0.5 µM",-43%
same,inhibition,"[3]; cisplatin combo, at 5 µM",-1.78%
same,inhibition,"[3]; measured here: 5 uM single agent, at 5 µM",-14.9%
same,inhibition,[4]; at 0.5 µM,102% (active)
same,inhibition,[4]; [16],73.8%
same,inhibition,[4]; [19],103%
same,inhibition,[4]; [20],106%
same,inhibition,[5]; at 0.5 µM,99.6% (active)
same,inhibition,"[5]; measured here: with BGB IC20, at 0.5 µM",99.4%
same,inhibition,"[5]; measured here: with BGB IC20, at 5 µM",99.7%
same,inhibition,"[5]; measured here: with cisplatin IC20, at 0.5 µM",99.8%
same,inhibition,"[5]; measured here: with cisplatin IC20, at 5 µM",99.8%
same,inhibition,"[5]; single agent, at 5 µM",99.9%
same,inhibition,[6]; at 0.5 µM,98.6% (active)
same,inhibition,"[6]; measured here: combination with BGB at IC20, at 0.5 µM",98%
same,inhibition,"[6]; measured here: combination with cisplatin at IC20, at 0.5 µM",98.6%
same,inhibition,[7]; at 0.5 µM,94.5% (active)
same,inhibition,"[7]; measured here: combo with BGB at IC20, at 0.5 µM",89.5%
same,inhibition,"[7]; measured here: combo with cisplatin at IC20, at 0.5 µM",99.8%
same,inhibition,[8]; at 0.5 µM,83.1% (active)
same,inhibition,"[8]; measured here: inhibition with BGB combination, at 0.05 µM",40.5%
same,inhibition,"[8]; measured here: inhibition with cisplatin combination, at 0.05 µM",51.2%
same,inhibition,[9]; at 0.5 µM,75.6% (inactive)
same,inhibition,[9]; [19],88%
same,inhibition,[9]; [20],102%
same,inhibition,[10]; at 0.5 µM,76.4% (inactive)
same,inhibition,"[10]; measured here: BGB combination, at 0.5 µM",65.8%
same,inhibition,"[10]; measured here: BGB combination, at 5 µM",72.7%
same,inhibition,"[10]; measured here: cisplatin combination, at 0.5 µM",82.9%
same,inhibition,"[10]; measured here: cisplatin combination, at 5 µM",92.7%
same,inhibition,"[11]; BGB combination, concentration series, at 5 µM",101%
same,inhibition,[11]; at 0.5 µM,89% (active)
same,inhibition,"[11]; cisplatin combination, concentration series, at 5 µM",97.8%
same,inhibition,[12],89.9% (active)
same,inhibition,[12]; measured here: combo with BGB IC20,84%
same,inhibition,[12]; measured here: combo with cisplatin IC20,91.6%
same,inhibition,[13]; at 0.5 µM,13.8% (inactive)
same,inhibition,"[13]; cisplatin combination, at 0.5 µM",-40.7%
same,inhibition,"[13]; cisplatin combination, at 5 µM",77.4%
same,inhibition,"[13]; measured here: BGB IC40 combination 0.05 uM, at 0.05 µM",-4.42%
same,inhibition,"[13]; single agent, at 5 µM",81.6%
same,inhibition,[14]; at 0.5 µM,75.2% (inactive)
same,inhibition,"[14]; cisplatin combo, at 5 µM",89.9%
same,inhibition,"[14]; measured here: BGB IC40 combination, at 0.05 µM",34.7%
same,inhibition,[14]; [19],76.4%
same,inhibition,"[14]; single agent, at 5 µM",94.4%
same,inhibition,[15]; at 0.5 µM,99.1% (active)
same,inhibition,[15]; [17],98.7%
same,inhibition,[15]; [18],99.3%
same,inhibition,"[15]; single agent, at 0.05 µM",99.4%
same,inhibition,"[15]; single agent, at 5 µM",99.9%
